Reference: PubChem BioAssay (EPA / NIEHS)
Records with an inconclusive call do not appear. Calls of active or inactive are those of the source. The calls were made as follows, unless noted: active = hit-call score of the fitted dose curve at least 0.9, where 1 is the maximum; inactive = score below 0.9.

Tests used:
[1] = CCTE_Shafer_MEA_acute_synchrony_index: CCTE's Neural Acute Assay for Synchrony, Shafer Lab (AID 2284027);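 also: network synchrony index of spontaneous spiking in primary rat cortical neurons on MEAs; fitted for loss of signal so actives lower synchrony relative to DMSO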
In short: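 Primary rat cortical neurons on 48-well MEAs, dosed at 0.03–40 uM on DIV 13 or 15. Spikes are recorded for 40 min at 37C before and after exposure, and synchrony index (0–1) is expressed as percent change from baseline per well.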

[2] = CCTE_Deisenroth_AIME_384WELL_CTox_Active: Cytotoxicity Assessment (CTOX) in CCTE's 384-well Estrogen Receptor Transactivation Assay with AIME metabolic competence (metabolism positive), Deisenroth Lab (AID 2284037; active = hit-call score of the fitted dose curve at least 0.9, where 1 is the maximum;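 also: activity means signal loss indicating cell death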)
In short: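 VM7Luc4E2 breast cells received medium pre-incubated 2 h with chemical over alginate microspheres holding induced male Sprague Dawley rat liver S9; viability read 24 h later by protease-substrate fluorescence. Loss of signal, bidirectional fit, 0.002–200 uM.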

[3] = biological target: Estrogen receptor (Homo sapiens) (UniProt P03372); assay: CCTE_Deisenroth_AIME_384WELL_LUC_Inactive: CCTE's 384-well Estrogen Receptor Transactivation Assay without AIME metabolic competence (ERTA luciferase; metabolism negative), Deisenroth Lab (AID 2284038; active = hit-call score of the fitted dose curve at least 0.9, where 1 is the maximum;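 also: hits raise estrogen receptor luciferase signal so potencies reflect agonists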)
Sequence of Estrogen receptor (Homo sapiens) (P03372 whole entry, looked up): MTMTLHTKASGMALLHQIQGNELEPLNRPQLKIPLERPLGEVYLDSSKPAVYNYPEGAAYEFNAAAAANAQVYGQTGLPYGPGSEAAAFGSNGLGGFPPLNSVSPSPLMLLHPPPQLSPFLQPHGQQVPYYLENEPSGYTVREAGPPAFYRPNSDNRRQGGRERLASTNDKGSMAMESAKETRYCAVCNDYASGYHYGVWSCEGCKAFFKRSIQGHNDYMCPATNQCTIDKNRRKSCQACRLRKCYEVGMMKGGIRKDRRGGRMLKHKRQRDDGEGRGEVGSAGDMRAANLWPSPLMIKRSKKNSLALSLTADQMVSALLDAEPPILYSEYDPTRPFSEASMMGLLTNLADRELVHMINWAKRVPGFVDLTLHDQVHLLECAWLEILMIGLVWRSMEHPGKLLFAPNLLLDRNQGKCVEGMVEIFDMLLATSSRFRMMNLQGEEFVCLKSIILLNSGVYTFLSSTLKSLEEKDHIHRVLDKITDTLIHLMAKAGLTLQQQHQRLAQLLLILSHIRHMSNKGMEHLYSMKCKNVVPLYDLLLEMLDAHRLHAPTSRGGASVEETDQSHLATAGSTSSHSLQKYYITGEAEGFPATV
In short: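 Metabolism-negative mode: chemicals (10-point, 0.002–200 uM) held 2 h with alginate-water microspheres, then conditioned medium applied to VM7Luc4E2 cells for 24 h. Luciferase induction referenced to 17beta-estradiol.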

[4] = CCTE_Shafer_MEA_dev_per_burst_spike_percent: CCTE's Neural Network Formation Assay for Percent of Spikes in a Burst, Shafer Lab (AID 2284032);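 as to AC50: fitted as a decrease in burst spike percentage below DMSO baseline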
In short: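 Rat primary cortical neurons on 16-electrode MEA wells, dosed from plating day 0 for 12 days with renewal on DIV 5 and 9; spikes-in-bursts percentage averaged over bursting electrodes, collapsed as AUC across days 5, 7, 9, 12; loss direction versus DMSO.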

[5] = CCTE_Deisenroth_AIME_384WELL_CTox_Inactive: Cytotoxicity Assessment (CTOX) in CCTE's 384-well Estrogen Receptor Transactivation Assay without AIME metabolic competence (metabolism negative), Deisenroth Lab (AID 2284039; active = hit-call score of the fitted dose curve at least 0.9, where 1 is the maximum;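 also: cell viability via live-cell protease substrate cleaved to fluorescent probe; cells exposed 24 h to medium preincubated 2 h with alginate-water beads without S9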)
In short: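 Fluorescent protease-substrate viability readout after 24 h exposure of VM7Luc4E2 cells to conditioned medium. Chemicals (0.002–200 uM) first sat 2 h over alginate-water beads, no S9. Data fitted bidirectionally, loss of signal meaning viability loss.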

[6] = CCTE_Shafer_MEA_dev_active_electrodes_number: CCTE's Neural Network Formation Assay for Number of Active Electrodes, Shafer Lab (AID 2284040; active = hit-call score of the fitted dose curve at least 0.9, where 1 is the maximum;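 as to AC50: potency for loss of active electrodes versus DMSO so lower counts are hits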)
In short: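 Primary rat cortical neurons on 16-electrode MEA wells, exposed from day 0 through day 12 with compound renewed at DIV 5 and 9 feeds. Active electrodes (mean firing ≥5 spikes/min) counted at DIV 5, 7, 9, 12; trapezoidal AUC across days, loss-of-signal versus DMSO.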

[7] = CCTE_Shafer_MEA_dev_burst_rate: CCTE's Neural Network Formation Assay for Burst Rate, Shafer Lab (AID 2284042);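 as to AC50: potency for loss of burst rate below DMSO control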
In short: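 Exposure ran continuously over 12 days of network development in rat cortical cultures, with compound refreshed during full media changes on DIV 5 and 9. Single-electrode bursts per recording time, well-mean over active electrodes, trapezoidal AUC across days 5–12, fitted downward relative to DMSO.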

[8] = CCTE_Shafer_MEA_dev_bursting_electrodes_number: CCTE's Neural Network Formation Assay for Number of Bursting Electrodes, Shafer Lab (AID 2284043; active = hit-call score of the fitted dose curve at least 0.9, where 1 is the maximum;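 as to AC50: potency is for loss of bursting electrodes relative to DMSO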)
In short: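 Primary rat cortical neurons were cultured on PEI-coated 48-well MEA plates (16 electrodes/well) and exposed from plating through day 12, with compound renewed at feeds on DIV 5 and 9. Electrodes bursting ≥1 per 2 min were counted on DIV 5, 7, 9, 12; trapezoidal AUC taken.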

[9] = CCTE_Shafer_MEA_dev_per_burst_interspike_interval: CCTE's Neural Network Formation Assay for Burst Interspike Interval, Shafer Lab (AID 2284044);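 also: mean spike spacing inside bursts as AUC over recordings on days 5 7 9 12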;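 as to AC50: potency for a decrease of within-burst interspike interval below DMSO level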
In short: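 Mean interspike interval within single-electrode bursts, averaged over bursting electrodes, from rat cortical cultures on MEA plates recorded on days 5, 7, 9 and 12. Continuous compound exposure from plating; trapezoidal AUC fitted downward relative to DMSO.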

[10] = CCTE_Shafer_MEA_dev_burst_duration_mean: CCTE's Neural Network Formation Assay for Mean Burst Duration, Shafer Lab (AID 2284045);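 as to AC50: curve fitted for loss meaning shorter burst duration than DMSO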
In short: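 Primary rat cortical neurons on PEI-coated 16-electrode MEA wells, exposed from plating through day 12 with compound renewed at DIV 5 and 9; spontaneous activity recorded days 5, 7, 9, 12. Well-mean burst duration collapsed as trapezoidal AUC, fitted for loss versus DMSO.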

[11] = CCTE_Shafer_MEA_dev_interburst_interval_mean: CCTE's Neural Network Formation Assay for Mean Interburst Interval, Shafer Lab (AID 2284046);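 also: well-mean interburst interval of bursting electrodes as AUC over four recording days; curve fitted for decrease in interburst interval relative to DMSO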
In short: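 Primary rat cortical neurons on PEI-coated 48-well MEA plates (laminin added with cells at plating) (16 electrodes/well), exposed from plating day 0 with renewal at DIV 5 and 9. Mean inter-burst interval averaged over bursting electrodes, AUC across days 5, 7, 9, 12; DMSO baseline.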

[12] = CCTE_Shafer_MEA_dev_inter_network_spike_interval_mean: CCTE's Neural Network Formation Assay for Mean Inter-network Spike Interval, Shafer Lab (AID 2284047)
In short: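 Mean time between consecutive network-spike peaks, recorded extracellularly (adaptive spike detection) on DIV 5, 7, 9 and 12, summarized as trapezoidal AUC. Rat cortical cultures on MEAs dosed continuously days 0–12, re-dosed at feeds; loss-of-signal fit relative to DMSO.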

[13] = CCTE_Shafer_MEA_dev_network_spike_number: CCTE's Neural Network Formation Assay for Number of Network Spikes, Shafer Lab (AID 2284048);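 also: synchronized bursts across electrodes counted on days 5 7 9 12 and integrated as AUC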;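 as to AC50: fit as a loss of signal meaning fewer network spikes than DMSO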
In short: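 Primary rat cortical neurons were seeded at 1.5 x 10^5 cells/well on PEI-coated 16-electrode MEA wells with laminin, exposed from plating day 0, compound renewed at DIV 5 and 9. Network spikes were recorded on days 5, 7, 9, 12 and summarized as trapezoidal AUC versus DMSO.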

[14] = CCTE_Shafer_MEA_dev_network_spike_peak: CCTE's Neural Network Formation Assay for Mean Number of Electrodes in Network Spike, Shafer Lab (AID 2284049);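 as to AC50: fitted for loss of signal meaning fewer electrodes in network spikes than DMSO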
In short: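 Continuous 12-day exposure of rat cortical cultures, starting at plating, on MEA plates. Endpoint: electrodes participating in network-spike peaks, AUC across DIV 5–12, DMSO as negative control.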

[15] = CCTE_Shafer_MEA_dev_network_spike_duration_std: CCTE's Neural Network Formation Assay for Standard Deviation of Network Spike Duration, Shafer Lab (AID 2284052);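 also: hits are decreases in network spike duration SD versus DMSO vehicle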
In short: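 Network spike duration variability was collapsed across recordings on days 5, 7, 9 and 12 by trapezoidal area-under-curve and fitted downward against DMSO. Cultures were rat cortical neurons on PEI-coated MEA plates, dosed continuously from plating, refed with compound DIV 5/9.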

[16] = CCTE_Shafer_MEA_dev_per_network_spike_spike_number_mean: CCTE's Neural Network Formation Assay for Mean Number of Spikes in a Network Spike, Shafer Lab (AID 2284053);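 as to AC50: fitted as decrease in spikes per network spike relative to DMSO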
In short: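 Mean spike count within each network spike, taken in a 0.05 s window at its peak, was recorded on days 5, 7, 9 and 12 and integrated as trapezoidal area under the curve. Rat cortical cultures on MEA plates received continuous compound from day 0, refreshed at medium changes on DIV 5 and 9.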

[17] = biological target: Estrogen receptor (Homo sapiens) (UniProt P03372); assay: CCTE_Deisenroth_AIME_96WELL_LUC_Inactive: CCTE's 96-well Estrogen Receptor Transactivation Assay without AIME metabolic competence (ERTA luciferase; metabolism negative), Deisenroth Lab (AID 2284025; active = hit-call score of the fitted dose curve at least 0.9, where 1 is the maximum)
In short: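 VM7Luc4E2 breast cells, luciferase read 24 h after dosing with medium pre-incubated 2 h on alginate-water lids (metabolism negative). 10-point series 0.002–200 uM, single technical replicate, n≥4; fit relative to 17beta-estradiol.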

[18] = CCTE_Deisenroth_AIME_96WELL_CTox_Active: Cytotoxicity Assessment (CTOX) in CCTE's 96-well Estrogen Receptor Transactivation Assay with AIME metabolic competence (metabolism positive), Deisenroth Lab (AID 2284028; active = hit-call score of the fitted dose curve at least 0.9, where 1 is the maximum)
In short: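 Chemicals (0.002–200 uM) were first incubated 2 h with alginate-immobilized phenobarbital/beta-naphthoflavone-induced male rat liver S9; conditioned medium then went onto VM7Luc4E2 cells for 24 h, with viability read by protease-substrate fluorescence, fitted bidirectionally.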

[19] = CCTE_Deisenroth_AIME_96WELL_CTox_Inactive: Cytotoxicity Assessment (CTOX) in CCTE's 96-well Estrogen Receptor Transactivation Assay without AIME metabolic competence (metabolism negative), Deisenroth Lab (AID 2284029; active = hit-call score of the fitted dose curve at least 0.9, where 1 is the maximum)
In short: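 Chemicals (0.002 - 200 uM, 10 points) incubated 2 h with alginate-water microspheres (no S9), then medium moved onto VM7Luc4E2 cells for 24 h. Viability by protease-substrate cleavage to fluorescent probe; bidirectional fitting.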

Measured: AC50

O=C1CCCN1CCO
inactive: [1]

CC(=O)OC(C)C
inactive: [2] | [3]

CN(C)c1ccc(C(=N)c2ccc(N(C)C)cc2)cc1
inactive: [12]
active: [4] 1.92 µM | [2] 100 µM | [5] 31.1 µM | [6] 2.89 µM | [7] 1.71 µM | [8] 2.27 µM | [9] 3.43 µM | [10] 4.06 µM | [11] 2.95 µM | [13] 1.35 µM | [14] 2.88 µM | [15] 1.73 µM | [16] 2.39 µM

O=C1CCCC1
inactive: [2] | [3]

CCOC(F)(F)C(F)(F)C(F)(F)C(F)(F)F
not listed: [1] | [2] | [3] | [5] | [17] | [18] | [19]
inactive: all other assays above

CC(C)(C)c1ccc(OC(=O)c2ccccc2O)cc1
inactive: [18] | [19]
active: [17] 23.7 µM

c1ccc2c(c1)ccc1cc3c(ccc4ccccc43)cc12
not listed: [1] | [2] | [17] | [18] | [19]
inactive: all other assays above

O=C1C(N(CO)C(=O)NCO)N(CO)C(=O)N1CO (stereo not drawn)
inactive: [2] | [3] | [5]

O=C(c1ccc(O)cc1)c1ccc(O)cc1O
inactive: [1]

Nc1ccc(N)c(Cl)c1
inactive: [1]

C=C[Si](OC(C)=O)(OC(C)=O)OC(C)=O
inactive: [1]

CCCCC(CC)COCC1CO1 (stereo not drawn)
inactive: [1]

CCO[Si](C)(OCC)OCC
inactive: [1]

CC=CC(F)(F)C(F)(F)C(F)(F)F
not listed: [1] | [2] | [3] | [5] | [17] | [18] | [19]
inactive: all other assays above
